Data as given in PubChem BioAssay (EPA / NIEHS).
Results filed as inconclusive are left out. Active and inactive are the calls of the source. The calls were made as follows, unless noted: active = hit-call score of the fitted dose curve at least 0.9, where 1 is the maximum; inactive = score below 0.9.

Columns and labels:
[1] = ATG_PBREM_CIS: Attagene CIS-FACTORIAL HepG2 Assay for human Phenobarbital-responsive Enhancer Module (PBREM) (AID 2282955); conditions: HepG2 PBREM cis-reporter, Attagene multiplexed transcription; actives raise or lower the signal
Summary of the method: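 HepG2 cells transiently transfected with multiple cis-regulated reporter transcription units; endogenous factor activity at the PBREM element measured as reporter mRNA 24 h after dosing, via RT-PCR and capillary electrophoresis of fluorescent fragments; bidirectional fitting versus DMSO.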

[2] = target: Paired box protein Pax-6 (Homo sapiens) (UniProt P26367); assay: ATG_Pax6_CIS: Attagene CIS-FACTORIAL HepG2 Assay for human Paired Box 6 (PAX6) (AID 2282956); conditions: HepG2 CIS-FACTORIAL PAX6 reporter transcription, RNA readout; actives raise or lower the signal
Summary of the method: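 Transient MRTU transfection of HepG2 → compound exposure 24 h → TriZol RNA, oligo(dT) RT → PCR, 6-FAM primer extension, HpaI cut → capillary electrophoresis; activity fitted both directions against DMSO.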

[3] = ATG_PXRE_CIS: Attagene CIS-FACTORIAL HepG2 Assay for human Pregnane X Receptor Element (PXRE) (AID 2282957); conditions: HepG2 Attagene CIS-FACTORIAL PXRE reporter, mRNA; actives raise or lower the signal
Summary of the method: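 Transfect HepG2 with MRTUs (cis promoter elements); dose chemical, incubate 24 h; isolate RNA, RT with oligo(dT), PCR, 6-FAM label, HpaI cut, CE. Gain/loss fit vs DMSO.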

[4] = ATG_PPRE_CIS: Attagene CIS-FACTORIAL HepG2 Assay for human Peroxisome Proliferator-activated Response Element (PPRE) (AID 2282958); conditions: HepG2 PPRE cis-element reporter, Attagene transcription factor profiling; actives raise or lower the signal
Summary of the method: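 HepG2 cells transiently transfected with multiplexed cis-element reporter units measure endogenous transcription factor activity. After 24 h compound exposure, reporter mRNA is quantified by RT-PCR, 6-FAM labeling, HpaI digestion and capillary electrophoresis; bidirectional fits are made against DMSO baseline.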

[5] = ATG_Sox_CIS: Attagene CIS-FACTORIAL HepG2 Assay for human SRY-box transcription factor (SOX) (AID 2282960); conditions: HepG2 Attagene cis-factorial SOX reporter, mRNA; actives raise or lower the signal
Summary of the method: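 HepG2 cells transiently transfected with cis-element-driven multiple reporter transcription units, dosed 24 h; reporter mRNA measured by RT-PCR, FAM labelling, HpaI digestion and capillary electrophoresis. Bidirectional fit versus DMSO baseline.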

[6] = target: Transcription factor Sp1 (Homo sapiens) (UniProt P08047); assay: ATG_Sp1_CIS: Attagene CIS-FACTORIAL HepG2 Assay for human Specificity Protein 1 (Sp1) (AID 2282961); conditions: HepG2 Sp1 cis-reporter transcription, actives raise or lower the signal
Summary of the method: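 HepG2 cells transiently transfected with multiple reporter transcription units driven by cis-regulatory elements; Sp1-responsive reporter mRNA measured 24 h after dosing by RT-PCR and capillary electrophoresis fluorescence, fitted bidirectionally against DMSO baseline.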

[7] = ATG_SREBP_CIS: Attagene CIS-FACTORIAL HepG2 Assay for human Sterol Regulatory Element Binding (SREBP) (AID 2282962); conditions: HepG2 Attagene cis-factorial SREBP reporter, mRNA; actives raise or lower the signal
Summary of the method: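 Transfected HepG2 (cis-regulated reporter library, endogenous TFs) → compound 24 h → total RNA → oligo(dT) RT → reporter-specific PCR → FAM primer extension, HpaI cut → CE fluorescence. Fit bidirectional vs DMSO.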

[8] = target: Signal transducer and activator of transcription 3 (Homo sapiens) (UniProt P40763); assay: ATG_STAT3_CIS: Attagene CIS-FACTORIAL HepG2 Assay for human Signal Transducer and Activator of Transcription 3 (STAT3) (AID 2282963); conditions: HepG2, Attagene cis-factorial STAT3 reporter transcription; actives raise or lower the signal
Summary of the method: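 HepG2 cells transiently transfected with cis-element-driven multiple reporter transcription units; after 24 h chemical exposure, reporter mRNA measured by RT-PCR, 6-FAM primer-extension labelling, HpaI digestion and capillary electrophoresis. Bidirectional fitting versus DMSO baseline.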

[9] = ATG_TA_CIS: Attagene CIS-FACTORIAL HepG2 Assay for human TA Basal Promoter (AID 2282964); conditions: HepG2 Attagene CIS-factorial TA basal promoter reporter; actives raise or lower the signal
Summary of the method: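 Read-out: fluorescent reporter-transcript fragments resolved by capillary electrophoresis after RT-PCR and HpaI digestion. Source: HepG2 cells carrying transiently transfected multi-reporter cis constructs, treated 24 h. Endpoint fitted bidirectionally relative to DMSO.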

[10] = ATG_TCF_b_cat_CIS: Attagene CIS-FACTORIAL HepG2 Assay for human T-Cell-Factor with beta-catenin (TCF/b-cat) (AID 2282965); conditions: HepG2 TCF/beta-catenin cis-reporter transcription, actives raise or lower the signal
Summary of the method: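 Using capillary electrophoresis as the read-out, labelled reporter cDNA fragments from transiently transfected HepG2 were sized and quantified. Exposure lasted 24 hours; activity in either direction was referenced to DMSO.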

[11] = ATG_TAL_CIS: Attagene CIS-FACTORIAL HepG2 Assay for human TAL Basal Promoter (AID 2282966); conditions: HepG2 Attagene cis-factorial TAL promoter reporter; actives raise or lower the signal;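 also: background control endpoint measuring basal TAL promoter reporter mRNA not a specific factor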
Summary of the method: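 Fluorescence of labelled reporter cDNA fragments, resolved by capillary electrophoresis, gave the readout. Human HepG2 liver cells carried transiently transfected cis-element reporter units and were treated for 24 hours; activity was fitted bidirectionally against DMSO.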

[12] = ATG_TGFb_CIS: Attagene CIS-FACTORIAL HepG2 Assay for human Transforming Growth Factor (TGF) (AID 2282967); conditions: HepG2 Attagene CIS TGFb reporter, mRNA transcription; actives raise or lower the signal
Summary of the method: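 Transient MRTU transfection of HepG2 (FuGene 6). Dose 24 h. TriZol RNA, oligo(dT) RT, PCR, 6-FAM primer extension, HpaI cut, CE. Bidirectional fit, DMSO = baseline.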

[13] = ATG_VDRE_CIS: Attagene CIS-FACTORIAL HepG2 Assay for human Vitamin D Receptor Element (VDRE) (AID 2282968); conditions: HepG2 VDRE cis-reporter transcription, actives raise or lower the signal
Summary of the method: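 HepG2 cells transiently transfected with cis-element reporter units, dosed 24 h; reporter mRNA measured by RT-PCR, 6-FAM labeling, HpaI digestion and capillary electrophoresis. Activity fitted bidirectionally against DMSO baseline.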

[14] = target: Nuclear receptor subfamily 1 group I member 3 (Homo sapiens) (UniProt Q14994); assay: ATG_CAR_TRANS: Attagene TRANS-FACTORIAL HepG2 Assay for human Constitutive Androstane Receptor (CAR) (AID 2282969; active = hit-call score of the fitted dose curve at least 0.9, where 1 is the maximum;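 also: activators raise reporter mRNA above DMSO so AC50 marks induction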); conditions: HepG2 Attagene TRANS-FACTORIAL CAR reporter
Summary of the method: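 HepG2 cells transiently transfected with multiplexed GAL4-UAS reporter units expressing chimeric NR-Gal4 proteins; compound exposure 24 h. Reporter mRNA measured by RT-PCR, 6-FAM labelling, HpaI digestion and capillary electrophoresis; gain-of-signal fitted against DMSO baseline.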

[15] = target: Estrogen receptor (Homo sapiens) (UniProt P03372); assay: ATG_ERa_TRANS: Attagene TRANS-FACTORIAL HepG2 Assay for human Estrogen Receptor alpha (ERa) (AID 2282970; active = hit-call score of the fitted dose curve at least 0.9, where 1 is the maximum); conditions: HepG2 Attagene TRANS ERa GAL4 reporter, mRNA
Summary of the method: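 Human liver HepG2, transient transfection of multiple GAL4-UAS reporter units; TRANS format (exogenous NR-Gal4 chimera). 24 h dosing. Readout: reporter mRNA, RT-PCR, 6-FAM primer extension, HpaI digest, capillary electrophoresis. Positive direction vs DMSO.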

[16] = target: X-box-binding protein 1 (Homo sapiens) (UniProt P17861); assay: ATG_Xbp1_CIS: Attagene CIS-FACTORIAL HepG2 Assay for human X-box Binding Protein 1 (XBP1) (AID 2282972); conditions: HepG2 XBP1 cis-element reporter, Attagene multiplex; actives raise or lower the signal
Summary of the method: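 HepG2, transient MRTU transfection (cis-promoter driven), 24 h compound exposure. Total RNA → oligo(dT) RT → PCR → 6-FAM labeling → HpaI cut → CE. Bidirectional fit vs DMSO.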

[17] = ATG_RORE_CIS: Attagene CIS-FACTORIAL HepG2 Assay for human RAR-related Orphan Receptor Element (RORE) (AID 2282959); conditions: HepG2 Attagene cis-factorial RORE reporter, mRNA; actives raise or lower the signal
Summary of the method: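 HepG2 cells transiently transfected with multiple cis-element reporter transcription units, exposed to chemical for 24 h. Reporter mRNA quantified by RT-PCR, 6-FAM primer-extension labeling, HpaI digestion and capillary electrophoresis; bidirectional fit versus DMSO baseline.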

[18] = ATG_M_19_TRANS: Attagene TRANS-FACTORIAL HepG2 Assay for M19 Transcription Factor (Internal Marker) (AID 2282974; active = hit-call score of the fitted dose curve at least 0.9, where 1 is the maximum); conditions: HepG2 Attagene TRANS-FACTORIAL M19 internal marker reporter
Summary of the method: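 HepG2 cells transiently transfected with multiple GAL4-UAS reporter transcription units were exposed to chemicals for 24 h. Reporter mRNA was read by RT-PCR, 6-FAM primer extension, HpaI digestion and capillary electrophoresis; gain of signal fitted relative to DMSO.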

[19] = ATG_GAL4_TRANS: Attagene TRANS-FACTORIAL HepG2 Assay for GAL4 (Internal Marker) (AID 2282976; active = hit-call score of the fitted dose curve at least 0.9, where 1 is the maximum); conditions: HepG2 Attagene TRANS GAL4 internal marker reporter
Summary of the method: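 First, HepG2 cells were transfected with reporter units under GAL4-UAS control. Next, they were treated with chemical for 24 h. Finally, RNA was reverse-transcribed, PCR-amplified, FAM-labelled and resolved by capillary electrophoresis, with induction scored against DMSO.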

Sequence of Paired box protein Pax-6 (Homo sapiens) (P26367 whole entry, looked up): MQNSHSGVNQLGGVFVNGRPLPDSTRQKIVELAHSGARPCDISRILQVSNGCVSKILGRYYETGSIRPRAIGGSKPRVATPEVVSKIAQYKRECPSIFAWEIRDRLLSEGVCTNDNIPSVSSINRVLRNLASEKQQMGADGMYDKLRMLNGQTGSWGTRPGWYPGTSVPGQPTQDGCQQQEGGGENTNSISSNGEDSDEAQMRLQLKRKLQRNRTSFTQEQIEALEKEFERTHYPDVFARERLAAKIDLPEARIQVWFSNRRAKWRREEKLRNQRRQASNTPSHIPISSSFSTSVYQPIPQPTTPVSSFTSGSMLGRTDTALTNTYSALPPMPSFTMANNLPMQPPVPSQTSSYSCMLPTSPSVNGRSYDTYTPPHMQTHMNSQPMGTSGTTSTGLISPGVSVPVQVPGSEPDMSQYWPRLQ
Sequence of Transcription factor Sp1 (Homo sapiens) (P08047 whole entry, looked up): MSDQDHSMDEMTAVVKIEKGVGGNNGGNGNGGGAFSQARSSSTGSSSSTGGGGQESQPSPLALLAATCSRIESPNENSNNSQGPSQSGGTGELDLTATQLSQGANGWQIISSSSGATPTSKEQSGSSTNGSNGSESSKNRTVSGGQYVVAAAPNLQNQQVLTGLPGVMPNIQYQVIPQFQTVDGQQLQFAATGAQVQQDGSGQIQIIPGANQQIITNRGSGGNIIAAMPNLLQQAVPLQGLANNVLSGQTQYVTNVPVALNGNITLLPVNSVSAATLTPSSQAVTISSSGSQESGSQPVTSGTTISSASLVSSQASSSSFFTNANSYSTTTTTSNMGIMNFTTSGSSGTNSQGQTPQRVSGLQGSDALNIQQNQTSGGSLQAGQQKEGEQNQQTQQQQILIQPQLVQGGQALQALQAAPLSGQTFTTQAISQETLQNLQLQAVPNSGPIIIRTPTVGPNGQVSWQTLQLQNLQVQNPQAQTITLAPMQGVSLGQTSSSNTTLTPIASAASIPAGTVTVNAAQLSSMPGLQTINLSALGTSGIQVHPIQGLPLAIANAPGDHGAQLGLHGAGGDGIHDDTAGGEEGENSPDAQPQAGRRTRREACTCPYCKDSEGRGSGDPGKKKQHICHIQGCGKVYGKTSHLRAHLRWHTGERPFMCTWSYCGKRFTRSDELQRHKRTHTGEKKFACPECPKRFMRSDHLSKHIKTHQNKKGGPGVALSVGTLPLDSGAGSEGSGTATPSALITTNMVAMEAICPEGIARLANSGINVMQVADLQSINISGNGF
Sequence of Estrogen receptor (Homo sapiens) (P03372 whole entry, looked up, the tested form may be a part): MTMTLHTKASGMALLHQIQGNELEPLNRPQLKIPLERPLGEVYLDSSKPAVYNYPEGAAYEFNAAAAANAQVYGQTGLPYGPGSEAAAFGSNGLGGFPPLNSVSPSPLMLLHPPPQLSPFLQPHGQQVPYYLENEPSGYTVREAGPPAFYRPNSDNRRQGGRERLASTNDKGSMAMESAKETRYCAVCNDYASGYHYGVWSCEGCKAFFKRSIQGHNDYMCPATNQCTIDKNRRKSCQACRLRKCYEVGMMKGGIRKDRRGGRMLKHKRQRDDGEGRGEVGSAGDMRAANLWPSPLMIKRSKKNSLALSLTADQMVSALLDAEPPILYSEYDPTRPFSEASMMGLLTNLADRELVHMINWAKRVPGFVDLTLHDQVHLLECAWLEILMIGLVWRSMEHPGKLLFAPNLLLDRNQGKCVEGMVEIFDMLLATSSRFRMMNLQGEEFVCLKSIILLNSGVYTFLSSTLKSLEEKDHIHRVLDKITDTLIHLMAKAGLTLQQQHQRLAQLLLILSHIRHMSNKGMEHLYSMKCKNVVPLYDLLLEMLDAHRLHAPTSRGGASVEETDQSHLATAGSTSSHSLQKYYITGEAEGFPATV
Sequence of Signal transducer and activator of transcription 3 (Homo sapiens) (P40763 whole entry, looked up): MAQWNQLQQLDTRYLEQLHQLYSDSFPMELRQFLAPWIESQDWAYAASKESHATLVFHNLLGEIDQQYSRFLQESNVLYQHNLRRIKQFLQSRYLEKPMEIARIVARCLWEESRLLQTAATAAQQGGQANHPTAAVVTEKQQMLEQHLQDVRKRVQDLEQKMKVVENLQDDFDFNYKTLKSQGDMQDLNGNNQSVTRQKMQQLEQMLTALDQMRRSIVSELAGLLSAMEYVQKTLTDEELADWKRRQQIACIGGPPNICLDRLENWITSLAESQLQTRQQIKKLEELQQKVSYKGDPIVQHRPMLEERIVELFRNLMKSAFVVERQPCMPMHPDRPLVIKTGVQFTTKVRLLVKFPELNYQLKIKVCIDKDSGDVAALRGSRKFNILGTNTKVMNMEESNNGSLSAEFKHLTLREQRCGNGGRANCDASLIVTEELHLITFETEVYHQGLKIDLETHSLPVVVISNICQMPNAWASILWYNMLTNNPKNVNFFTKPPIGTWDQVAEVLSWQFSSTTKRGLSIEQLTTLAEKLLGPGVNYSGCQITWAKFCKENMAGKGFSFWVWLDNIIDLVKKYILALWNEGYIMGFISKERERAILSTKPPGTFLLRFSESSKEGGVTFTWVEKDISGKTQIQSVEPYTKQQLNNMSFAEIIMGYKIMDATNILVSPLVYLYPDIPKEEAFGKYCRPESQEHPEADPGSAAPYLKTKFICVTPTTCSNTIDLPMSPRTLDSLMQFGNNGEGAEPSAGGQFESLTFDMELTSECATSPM
Sequence of Nuclear receptor subfamily 1 group I member 3 (Homo sapiens) (Q14994 whole entry, looked up, the tested form may be a part): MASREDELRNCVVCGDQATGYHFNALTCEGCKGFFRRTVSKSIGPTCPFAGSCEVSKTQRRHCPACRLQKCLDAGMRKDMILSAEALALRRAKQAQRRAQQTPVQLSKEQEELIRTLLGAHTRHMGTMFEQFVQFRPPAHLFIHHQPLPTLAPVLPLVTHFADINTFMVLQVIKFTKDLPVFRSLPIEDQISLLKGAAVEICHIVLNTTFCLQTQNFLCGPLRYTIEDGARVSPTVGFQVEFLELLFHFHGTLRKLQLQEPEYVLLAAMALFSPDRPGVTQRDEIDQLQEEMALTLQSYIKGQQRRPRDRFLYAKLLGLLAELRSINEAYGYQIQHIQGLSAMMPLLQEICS
Sequence of X-box-binding protein 1 (Homo sapiens) (P17861 whole entry, looked up): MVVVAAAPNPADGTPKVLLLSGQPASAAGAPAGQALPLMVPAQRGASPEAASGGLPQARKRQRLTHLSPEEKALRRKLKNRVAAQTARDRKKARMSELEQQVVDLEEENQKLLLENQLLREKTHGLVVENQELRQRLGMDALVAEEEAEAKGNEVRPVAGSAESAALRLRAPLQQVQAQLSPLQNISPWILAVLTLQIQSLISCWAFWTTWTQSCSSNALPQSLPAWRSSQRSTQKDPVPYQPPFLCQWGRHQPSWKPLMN

## CCCCOCCOC(=O)c1ccccc1C(=O)OCCOCCCC
[1]
  outcome: inactive
[2]
  outcome: inactive
[3]
  AC50: 5.46 µM (active)
[4]
  outcome: inactive
[5]
  outcome: inactive
[6]
  outcome: inactive
[7]
  outcome: inactive
[8]
  outcome: inactive
[9]
  outcome: inactive
[10]
  outcome: inactive
[11]
  outcome: inactive
[12]
  outcome: inactive
[13]
  AC50: 11 µM (active)
[14]
  outcome: inactive
[15]
  outcome: inactive
[16]
  outcome: inactive

## CCCCN(CCCC)CCCCCCN(CCCC)CCCC
[1]
  outcome: inactive
[2]
  outcome: inactive
[3]
  outcome: inactive
[4]
  outcome: inactive
[17]
  outcome: inactive
[5]
  outcome: inactive
[6]
  outcome: inactive
[7]
  outcome: inactive
[8]
  outcome: inactive
[10]
  outcome: inactive
[11]
  outcome: inactive
[12]
  outcome: inactive
[13]
  outcome: inactive
[14]
  outcome: inactive
[16]
  outcome: inactive
[18]
  outcome: inactive

## Nc1cc([N+](=O)[O-])ccc1C(=O)O
[1]
  outcome: inactive
[2]
  outcome: inactive
[3]
  AC50: 64.5 µM (active)
[4]
  outcome: inactive
[17]
  outcome: inactive
[5]
  outcome: inactive
[6]
  outcome: inactive
[7]
  outcome: inactive
[8]
  outcome: inactive
[9]
  outcome: inactive
[11]
  outcome: inactive
[13]
  outcome: inactive
[14]
  outcome: inactive
[16]
  outcome: inactive
[18]
  outcome: inactive

## CN(C)C(=O)Nc1ccccc1
[1]
  outcome: inactive
[2]
  outcome: inactive
[3]
  AC50: 26.5 µM (active)
[4]
  outcome: inactive
[17]
  outcome: inactive
[5]
  outcome: inactive
[6]
  outcome: inactive
[7]
  outcome: inactive
[8]
  outcome: inactive
[11]
  outcome: inactive
[12]
  outcome: inactive
[13]
  outcome: inactive
[15]
  outcome: inactive
[16]
  outcome: inactive

## CCOC(=O)CC(C)C
[1]
  outcome: inactive
[2]
  outcome: inactive
[3]
  outcome: inactive
[4]
  outcome: inactive
[17]
  outcome: inactive
[5]
  outcome: inactive
[6]
  outcome: inactive
[7]
  outcome: inactive
[8]
  outcome: inactive
[9]
  outcome: inactive
[11]
  outcome: inactive
[12]
  outcome: inactive
[16]
  outcome: inactive
[18]
  outcome: inactive
[19]
  outcome: inactive

## NC(=O)NC(N)=O
[1]
  outcome: inactive
[2]
  outcome: inactive
[3]
  outcome: inactive
[4]
  outcome: inactive
[17]
  outcome: inactive
[5]
  outcome: inactive
[6]
  outcome: inactive
[7]
  outcome: inactive
[8]
  outcome: inactive
[10]
  outcome: inactive
[12]
  outcome: inactive
[14]
  outcome: inactive
[15]
  outcome: inactive
[16]
  outcome: inactive
[19]
  outcome: inactive

## CN(C)CCC=C1c2ccccc2CCc2ccccc21
[1]
  outcome: inactive
[2]
  outcome: inactive
[3]
  AC50: 13.2 µM (active)
[4]
  outcome: inactive
[17]
  outcome: inactive
[5]
  outcome: inactive
[6]
  AC50: 45.3 µM (active)
[7]
  outcome: inactive
[8]
  outcome: inactive
[9]
  outcome: inactive
[11]
  outcome: inactive
[14]
  outcome: inactive
[15]
  outcome: inactive
[16]
  AC50: 40 µM (active)

## CCCC[N+](C)(CCCC)CCCC
[1]
  outcome: inactive
[2]
  outcome: inactive
[3]
  outcome: inactive
[4]
  outcome: inactive
[17]
  outcome: inactive
[5]
  outcome: inactive
[6]
  outcome: inactive
[7]
  outcome: inactive
[8]
  outcome: inactive
[9]
  outcome: inactive
[10]
  outcome: inactive
[13]
  outcome: inactive
[14]
  outcome: inactive
[16]
  outcome: inactive
[18]
  outcome: inactive
[19]
  outcome: inactive

## CCCc1ccc(O)cc1
[1]
  outcome: inactive
[2]
  outcome: inactive
[3]
  outcome: inactive
[4]
  outcome: inactive
[17]
  outcome: inactive
[5]
  outcome: inactive
[6]
  outcome: inactive
[7]
  outcome: inactive
[8]
  outcome: inactive
[9]
  outcome: inactive
[11]
  outcome: inactive
[13]
  outcome: inactive
[15]
  AC50: 12 µM (active)
[16]
  outcome: inactive
